Source: PubChem BioAssay AID463173 (ICCB-Longwood Screening Facility, Harvard Medical School, 2010)
In all, about 52,000 compounds went through this assay and about 1,700 (3.3%) were called active. The sample holds actives, similar compounds and a random draw of the others, so the mix is not that of the screen. No stated cut-off is given here; in the data, active means survival mostly below about 52% (no sharp cut-off); inactive means mostly above about 56%.

Tested on: Wild type
Assay: growth inhibition of S. aureus wild type versus tarO mutant, primary screen, teichoic acid synthesis inhibitors, RN4220, OD600 (AID 463173)
Conditions: S. aureus RN4220 wild type/DeltatarO growth, OD600, 18 h, stronger effect = lower value, screened at 18.75 µg/mL (by protocol)

How did the survival turn out when `CCOc1ccc(NC(=O)CCCc2nc(-c3cccc(OC)c3)no2)cc1` was run?
The survival was 87% (inactive).

With `COc1ccc(-n2c(=O)c3ccccc3n(CC(=O)Nc3ccccc3OC)c2=O)cc1` as the molecule, how does the survival read?
Its survival is 89% (inactive).

How did the survival turn out when `COc1ccc(N2CCN(CCCNC(=O)c3cnn(-c4ccc(F)cc4)c3-n3cccc3)CC2)cc1` was run?
Its survival is 77% (inactive).

With `Cc1ccccc1C(=O)NCc1ccc2c(c1)CCN2C(=O)c1ccccc1` as the molecule, how does the survival read?
Its survival is 71% (inactive).

How did the survival turn out when `CCOc1ccc(NC2SC(=O)N(Cc3ccccc3)C2=O)cc1` (stereo unspecified) was run?
Its survival is 72% (inactive).

`O=C(Nc1cccc(C(=O)OCc2cc(=O)n3nc(C4CC4)sc3n2)c1)c1ccccc1` was tested. Which survival did it give?
Its survival is 1% (active).

Which survival does the source give for `CCc1ccccc1NC(=O)CSc1nnc(-c2ccccc2)c(-c2ccccc2)n1` here?
Its survival is 69% (inactive).

`COC(=O)C1=C(c2ccccc2)c2ccccc2S(=O)(=O)N1CC(=O)Nc1ccc(OC)cc1OC` was tested. Which survival did it give?
Its survival is 154% (inactive).

`Cc1oc2ncn(C)c(=O)c2c1C(=O)N1CCN(c2cccc(C(F)(F)F)c2)CC1` was tested. Which survival did it give?
Its survival is 82% (inactive).

How did the survival turn out when `CC(NC(=O)c1cc(-c2ccc(Cl)cc2)on1)c1ccccc1` (stereo unspecified) was run?
The survival was 140% (inactive).

How did the survival turn out when `CCc1ccccc1NC(=O)[C@@H](c1ccccc1)N1Cc2ccccc2C1=O` was run?
Its survival is 22% (inactive).

For `N#CCCCn1c(=O)oc2ccccc21`, which survival is on record?
The survival was 84% (inactive).

Which survival does the source give for `Cc1ccc(Cn2cc(C(=O)c3ccc(C)cc3)c(=O)c3ccc(C)nc32)cc1` here?
The survival was 20% (active).

How did the survival turn out when `CCc1ccc(NC(=O)CN(c2ccc(C)cc2)S(=O)(=O)c2c(C)nn(C)c2C)cc1` was run?
The survival was 76% (inactive).

For `COc1ccccc1OCc1nc(-c2cccc(C)c2)no1`, which survival is on record?
Its survival is 0% (active).

How did the survival turn out when `COc1ccc(N2CCN(C(=O)c3cccc(NC(=O)c4nsc5ccccc45)c3)CC2)cc1` was run?
Its survival is 131% (inactive).

With `CCOC(=O)c1c(NC(=O)CCCOc2ccc(C(C)(C)C)cc2)sc2c1CCC2` as the molecule, how does the survival read?
Its survival is 7% (active).

How did the survival turn out when `O=C(Cn1c(-c2cccs2)cc2cc(F)ccc21)N1CCCCC1` was run?
Its survival is 72% (inactive).

For `CC1CCN(S(=O)(=O)c2cc(C(=O)Nc3ccc(Br)cc3F)n(C)c2)CC1`, which survival is on record?
Its survival is 77% (inactive).

`O=C(Cn1c(SCC(=O)Nc2ccc(F)cc2)nc2ccccc21)NCc1ccc(F)cc1` was tested. Which survival did it give?
Its survival is 63% (inactive).

`COCCNC(=O)c1ccc2c(=O)n(CCOC)c(SCC(=O)c3c[nH]c4ccccc34)nc2c1` was tested. Which survival did it give?
The survival was -1% (active).

With `CCCn1c2ccccc2c2cnn(CC(=O)NCCc3ccc(OCC)c(OCC)c3)c(=O)c21` as the molecule, how does the survival read?
The survival was 76% (inactive).

`COc1ccc(Oc2nc3c(c(=O)n(C)c(=O)n3C)n2Cc2ccccc2Cl)cc1` was tested. Which survival did it give?
Its survival is 75% (inactive).

`NS(=O)(=O)c1ccc(CCNC(=O)c2ccc3nc(Cc4ccccc4)oc3c2)cc1` was tested. Which survival did it give?
Its survival is 81% (inactive).

With `O=c1nc2c(-c3ccc(F)cc3Cl)n[nH]n2c2ccccc12` as the molecule, how does the survival read?
Its survival is 72% (inactive).

For `O=C(Cn1c(=O)c2ccccc2n(CC(=O)Nc2ccccc2F)c1=O)NCCc1ccccc1`, which survival is on record?
Its survival is 89% (inactive).
